This excerpt belongs to a sample that is enriched for hits.
APEX1 inh = APE1 (human) endonuclease inhibition; recombinant APE1, TAMRA/BHQ-2 abasic DNA cleavage fluorescence; Potency, µM (doses to about 65.8 µM), without a hit: top-dose activity change, negative = inhibition, actives largely listed as inhibitors; 350,000 tested, 0.35% active;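 further: plate controls were vehicle for no effect and reference inhibitor for full effect; nearly all actives have a fitted effect of over 55% in size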
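Endonuclease cleavage of a quenched abasic-site DNA duplex (50 nM) by APE1 (0.75 nM) was tracked by TAMRA dequenching. Compounds were preincubated with enzyme 15 min at room temperature; data normalized to buffer-only and DMSO wells plus NSC13755 control.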
L3MBTL1 block = inhibitors of human L3MBTL1; Q9Y468; AlphaScreen L3MBTL1–H3K9me1 peptide binding; Potency, µM (highest dose often 57.1 µM), inactives show top-dose activity, negative = inhibition, actives largely listed as inhibitors; 230,000 tested, 0.66% active; further: nearly all actives have a fitted effect of over 60% in size
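AlphaScreen assay: L3MBTL1 (50 nM final) was preincubated 30 min at room temperature with biotinylated H3(1-15)K9me1 peptide (75 nM final), then 30 min with library compounds; streptavidin donor and nickel chelate acceptor beads (10 ug/mL final) added, 30 min dark.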
BLM helicase inh = inhibitors of human Bloom syndrome helicase BLM. P54132. recombinant BLM DNA unwinding, fluorescence dequenching. Potency, µM (series often up to 56.1 µM), for inactives: at the highest dose activity change, negative = inhibition, hits mostly inhibitors. 350,000 tested, 0.2% active. AID 2528;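 further: plate controls were vehicle for no effect and no enzyme for full effect; nearly all actives have a fitted effect of over 35% in size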
RECQ1 inh = RECQ1 (human) helicase inhibition | AID 2549 | Potency, µM (series often up to 57.3 µM), for the others: top-dose activity, negative = inhibition, most hits filed as inhibitors | 240,000 tested, 0.54% active | RECQ1 DNA unwinding, red fluorescence kinetic read | P46063;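 further: plate controls were vehicle for no effect and no enzyme for full effect; nearly all actives have a fitted effect of over 30% in size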
Target sequence (P46063 whole entry, looked up): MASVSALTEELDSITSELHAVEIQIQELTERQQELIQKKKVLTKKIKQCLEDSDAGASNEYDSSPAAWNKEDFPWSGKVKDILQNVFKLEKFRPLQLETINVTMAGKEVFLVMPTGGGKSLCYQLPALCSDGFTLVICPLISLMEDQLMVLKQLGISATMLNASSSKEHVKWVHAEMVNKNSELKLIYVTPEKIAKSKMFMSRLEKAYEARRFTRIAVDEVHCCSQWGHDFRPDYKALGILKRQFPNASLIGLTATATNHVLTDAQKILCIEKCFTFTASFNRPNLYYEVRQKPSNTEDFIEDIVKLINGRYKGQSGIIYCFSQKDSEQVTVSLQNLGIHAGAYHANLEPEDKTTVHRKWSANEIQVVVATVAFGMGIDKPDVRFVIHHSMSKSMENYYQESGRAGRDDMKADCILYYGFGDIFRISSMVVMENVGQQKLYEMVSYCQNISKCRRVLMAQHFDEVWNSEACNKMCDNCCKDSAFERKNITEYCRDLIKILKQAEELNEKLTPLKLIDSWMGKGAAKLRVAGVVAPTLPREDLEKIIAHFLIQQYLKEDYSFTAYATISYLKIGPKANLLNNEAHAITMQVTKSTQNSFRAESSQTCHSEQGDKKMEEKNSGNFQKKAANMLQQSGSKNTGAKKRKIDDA
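50 nM RECQ1T1 preincubated 15 min with compound in Tris pH 8.0 buffer with MgCl2, DTT, Tween-20 and 2.5 ug/ml poly(dI-dC); started with 200 nM TAMRA/BHQ-2 forked duplex and 2 mM ATP. Unwinding read as fluorescence (525/598 nm), two reads 2 h apart.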
KDM4E inh = inhibitors of human JMJD2E histone demethylase; B2RXH2; JMJD2E catalytic domain, FDH-coupled NADH fluorescence (FDH is formaldehyde dehydrogenase); Potency, µM (doses to about 57.1 µM), without a hit: top-dose activity change, negative = inhibition, actives largely listed as inhibitors; 230,000 tested, 1.6% active; AID 2147; active means well fitted inhibition curve with a large enough effect, not every such curve was filed as active; inconclusive means small, poorly fitted or top-dose-only effect, or another doubt; inactive means no such curve, though single readings can be large or run the other way;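 further: 0% = wells with enzyme and -100% = buffer wells without enzyme; nearly all actives have a fitted effect of over 50% in size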
An asterisk follows results filed as active; [ ] = remark or other dose. Unless noted, the call rests on the fitted dose curve; in most records, active means well fitted curve in the direction sought with a large enough effect; inconclusive means small, poorly fitted or top-dose-only effect, or another doubt; inactive means no such curve, though single readings can be large; an effect the other way counts as inactive or inconclusive. Unless noted, on the % scale 0 is the no-effect control and ±100 the full control effect; potency means the concentration at half of the fitted maximal effect.

Screening Cc1nn(-c2ccccc2)c2c1C(c1ccco1)C(C#N)=C(N)O2 (centres undefined) returned APEX1 inh -20%, L3MBTL1 block -30%, BLM helicase inh -5%, RECQ1 inh inactive and KDM4E inh 14µM*.
`COc1ccc(CNC(=O)c2cc3c(=O)n4ccccc4nc3n(Cc3cccnc3)c2=N)cc1` gave APEX1 inh 16%, BLM helicase inh -10%, RECQ1 inh 14µM* and KDM4E inh inconclusive.
Screening CCOc1ccc(N2CSC3=C(C#N)C(c4ccco4)CC(=O)N3C2)cc1 (centres undefined) returned APEX1 inh 32µM*, BLM helicase inh inconclusive, RECQ1 inh inconclusive and KDM4E inh inconclusive.
Cc1ccc(CSc2nnc(SCC(=O)N/N=C/C=C/c3ccco3)s2)cc1 was read as APEX1 inh 35µM*, L3MBTL1 block inconclusive, BLM helicase inh inconclusive, RECQ1 inh -26% and KDM4E inh -17%.
For CCOCCCNC(=O)c1cc(Nc2ccc(OC)cc2OC)nc2ccccc12 the results were APEX1 inh inconclusive and BLM helicase inh -1%.
For CCCCSc1nc(CCC)cc(=O)[nH]1 the results were APEX1 inh 3%, BLM helicase inh -22%, RECQ1 inh inactive and KDM4E inh 2%.
For O=C1CNC(=O)/C(=C/c2ccco2)N1 the results were APEX1 inh inconclusive, L3MBTL1 block 35µM*, BLM helicase inh 2%, RECQ1 inh -3% and KDM4E inh -21%.
`Cn1c2ccccc2c(=O)n2c(=O)c3ccccc3cc12` gave APEX1 inh inconclusive, L3MBTL1 block -16%, BLM helicase inh 25µM*, RECQ1 inh 0% and KDM4E inh 0%.
For Fc1ccc(NC(=S)Nc2cccc3ccccc23)cc1 the results were APEX1 inh 15%, L3MBTL1 block -8% and BLM helicase inh -6%.
Screening COC(=O)c1ccccc1NC(=O)c1ccc(-c2ccc(Br)cc2)o1 returned APEX1 inh 8%, BLM helicase inh -3%, RECQ1 inh -1% and KDM4E inh 3.5µM*.
Screening O=S(=O)(O)c1cccc2c(N=Nc3ccc(O)c4ncccc34)cccc12 returned APEX1 inh 24µM* and BLM helicase inh inconclusive.
`O=C(c1ccccc1)N1CCN(Cc2ccccc2Br)CC1` gave APEX1 inh -4%, L3MBTL1 block -2%, BLM helicase inh 0%, RECQ1 inh 0% and KDM4E inh inconclusive.
O=Cc1ccc(-n2cncn2)cc1 was read as APEX1 inh inconclusive, BLM helicase inh -1%, RECQ1 inh inactive and KDM4E inh 7.1µM*.
Cc1ccccc1NS(=O)(=O)c1ccc2[nH]cc(C(=O)N(C)Cc3ccco3)c(=O)c2c1 was read as APEX1 inh 35µM*, L3MBTL1 block inconclusive, BLM helicase inh -2%, RECQ1 inh 32µM* and KDM4E inh inconclusive.
For O=C1COc2ccc(C(=O)COC(=O)/C=C/c3ccc(Br)o3)cc2N1 the results were APEX1 inh inconclusive and L3MBTL1 block 3.5µM*.
Screening CNC(=S)NC1CC2CCC(C1)N2Cc1ccccc1 (centres undefined) returned APEX1 inh 1%, L3MBTL1 block 5%, BLM helicase inh -5%, RECQ1 inh -14% and KDM4E inh 8%.
For CC1(C)CC(=O)C2=C(C1)N(CCN1CCOCC1)C1=C(C(=O)CC(C)(C)C1)C2c1cccc(F)c1 the results were APEX1 inh -9%, L3MBTL1 block 9%, BLM helicase inh -1%, RECQ1 inh -15% and KDM4E inh inconclusive.
`Cc1ccc(-c2ccc(=O)n(CC(=O)NCCN(C)C)n2)cc1` gave APEX1 inh 10%, L3MBTL1 block -1%, BLM helicase inh 3%, RECQ1 inh -2% and KDM4E inh inconclusive.
CCc1ccc[n+](-c2[nH]c(=O)sc2/C=N/NC([S-])=Nc2ccccc2)c1 was read as APEX1 inh 1%, L3MBTL1 block -24%, BLM helicase inh 3%, RECQ1 inh 0% and KDM4E inh 3.5µM*.
`CCOC(=O)[C@H]1[C@H]2COc3ccc(Cl)cc3[C@@H]2N2C(=O)CN(Cc3ccc(C)cc3)C(=O)[C@@]12C` gave APEX1 inh 20% and L3MBTL1 block -10%.
`CCCCN(C)C1=CC2=CC(=C(C#N)C#N)CCC2CC1` (centres undefined) gave APEX1 inh 6%, L3MBTL1 block 6%, BLM helicase inh 13µM*, RECQ1 inh 14µM* and KDM4E inh 0%.
COc1cnc(-c2ccccn2)nc1Sc1ccc(Cl)cc1 was read as APEX1 inh 4%, L3MBTL1 block -9%, BLM helicase inh 0%, RECQ1 inh -7% and KDM4E inh 2%.
CC1N(C)c2cc(NC(=O)c3ccco3)ccc2C1(C)C (centres undefined) was read as APEX1 inh inconclusive, L3MBTL1 block -14%, BLM helicase inh inconclusive, RECQ1 inh 25µM* and KDM4E inh 3%.
For Cc1cc(Cl)ccc1OCC(=O)N[C@@H](Cc1ccccc1)c1nc2ccccc2[nH]1 the results were APEX1 inh -2%, L3MBTL1 block 5%, BLM helicase inh 3%, RECQ1 inh -9% and KDM4E inh -8%.
`CCCCNc1c2c3c(cccc3n(C)c1=O)C(=O)c1ccccc1-2` gave APEX1 inh -3%, L3MBTL1 block 94%, BLM helicase inh -13%, RECQ1 inh 32µM* and KDM4E inh -6%.
Screening COc1cccc(O)c1O returned APEX1 inh 2.5µM*, BLM helicase inh 0%, RECQ1 inh -30% and KDM4E inh 7.9µM*.
Screening COc1cc2cccc(OC)c(=O)c2c(O)c1OC returned APEX1 inh -2%, L3MBTL1 block -1%, BLM helicase inh 1%, RECQ1 inh inactive and KDM4E inh -3%.
Screening O=C(O)CCCNc1cc(N2CCN(C(=O)c3ccco3)CC2)c2noc3c2c1C(=O)c1ccccc1-3 returned APEX1 inh inconclusive and BLM helicase inh -29%.
Screening COc1ccc(CN2CCC(N(CCc3ccccc3)Cc3ccccc3)CC2)c(OC)c1 returned APEX1 inh 10%, BLM helicase inh 5%, RECQ1 inh -10% and KDM4E inh 28µM*.
CCN(CC)c1ccc(/C=C/C(=O)C2C(=O)C=C(C)OC2=O)cc1 (centres undefined) was read as APEX1 inh inconclusive, BLM helicase inh inconclusive, RECQ1 inh 16µM* and KDM4E inh inconclusive.
c1ccc2c(c1)CC/C2=N/Nc1nc2ccccc2[nH]1 was read as APEX1 inh -9%, L3MBTL1 block -22%, BLM helicase inh -6%, RECQ1 inh 35µM* and KDM4E inh 0%.
For NC[C@@H]1O[C@H](c2ccccc2)Cc2c1ccc(O)c2O the results were APEX1 inh -4%, BLM helicase inh 1%, RECQ1 inh -12% and KDM4E inh 16µM*.
COc1ccc(Cn2c(=O)[nH]c3cc(C(=O)N4CCN(c5cc(C)ccc5C)CC4)ccc3c2=O)cc1 was read as BLM helicase inh -4%.
